Test results from ChEMBL document CHEMBL2218924, “A broad activity screen in support of a chemogenomic map for kinase signalling research and drug discovery” (Biochem J, 2013).

Key:
[1] = biological target: Rho-associated protein kinase 2 (Homo sapiens) (UniProt O75116); conditions: at 1 µM
[2] = biological target: Rho-associated protein kinase 2 (Homo sapiens) (UniProt O75116); conditions: at 10 µM
[3] = biological target: Proto-oncogene tyrosine-protein kinase receptor Ret (Homo sapiens) (UniProt P07949); conditions: at 1 µM
[4] = biological target: Proto-oncogene tyrosine-protein kinase receptor Ret (Homo sapiens) (UniProt P07949); conditions: at 10 µM
[5] = biological target: Macrophage-stimulating protein receptor (Homo sapiens) (UniProt Q04912); conditions: at 1 µM
[6] = biological target: Macrophage-stimulating protein receptor (Homo sapiens) (UniProt Q04912); conditions: at 10 µM
[7] = biological target: Proto-oncogene tyrosine-protein kinase ROS (Homo sapiens) (UniProt P08922); conditions: at 1 µM
[8] = biological target: Proto-oncogene tyrosine-protein kinase ROS (Homo sapiens) (UniProt P08922); conditions: at 10 µM
[9] = biological target: T1, Tyrosine-protein kinase receptor TYRO3 (Homo sapiens) (UniProt Q06418); conditions: at 1 µM
T1 sequence (whole entry): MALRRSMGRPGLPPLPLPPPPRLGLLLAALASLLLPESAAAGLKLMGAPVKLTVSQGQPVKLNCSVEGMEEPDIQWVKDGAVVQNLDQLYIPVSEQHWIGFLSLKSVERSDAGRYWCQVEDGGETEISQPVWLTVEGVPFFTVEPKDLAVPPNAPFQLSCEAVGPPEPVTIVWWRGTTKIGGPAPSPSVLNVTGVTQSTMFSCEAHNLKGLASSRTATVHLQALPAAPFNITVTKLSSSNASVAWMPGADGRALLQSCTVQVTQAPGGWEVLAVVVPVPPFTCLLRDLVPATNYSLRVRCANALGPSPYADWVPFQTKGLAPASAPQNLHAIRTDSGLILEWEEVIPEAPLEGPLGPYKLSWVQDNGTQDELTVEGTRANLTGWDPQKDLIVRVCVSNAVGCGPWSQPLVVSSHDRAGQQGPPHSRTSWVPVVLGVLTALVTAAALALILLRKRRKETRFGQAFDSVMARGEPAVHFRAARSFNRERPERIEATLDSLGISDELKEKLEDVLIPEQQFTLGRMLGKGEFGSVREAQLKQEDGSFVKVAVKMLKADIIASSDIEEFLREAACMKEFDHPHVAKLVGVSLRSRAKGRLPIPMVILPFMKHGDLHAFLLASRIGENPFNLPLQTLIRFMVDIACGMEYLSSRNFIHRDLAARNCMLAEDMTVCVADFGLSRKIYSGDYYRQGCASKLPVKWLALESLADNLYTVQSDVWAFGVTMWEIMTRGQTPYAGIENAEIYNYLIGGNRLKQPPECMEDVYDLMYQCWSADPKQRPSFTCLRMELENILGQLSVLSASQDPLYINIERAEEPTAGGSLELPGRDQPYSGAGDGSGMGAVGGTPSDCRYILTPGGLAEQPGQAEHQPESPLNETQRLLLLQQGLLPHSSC

[10] = biological target: T1, Tyrosine-protein kinase receptor TYRO3 (Homo sapiens); conditions: at 10 µM

Rho-associated protein kinase 2 (Homo sapiens), sequence (O75116 whole entry, looked up): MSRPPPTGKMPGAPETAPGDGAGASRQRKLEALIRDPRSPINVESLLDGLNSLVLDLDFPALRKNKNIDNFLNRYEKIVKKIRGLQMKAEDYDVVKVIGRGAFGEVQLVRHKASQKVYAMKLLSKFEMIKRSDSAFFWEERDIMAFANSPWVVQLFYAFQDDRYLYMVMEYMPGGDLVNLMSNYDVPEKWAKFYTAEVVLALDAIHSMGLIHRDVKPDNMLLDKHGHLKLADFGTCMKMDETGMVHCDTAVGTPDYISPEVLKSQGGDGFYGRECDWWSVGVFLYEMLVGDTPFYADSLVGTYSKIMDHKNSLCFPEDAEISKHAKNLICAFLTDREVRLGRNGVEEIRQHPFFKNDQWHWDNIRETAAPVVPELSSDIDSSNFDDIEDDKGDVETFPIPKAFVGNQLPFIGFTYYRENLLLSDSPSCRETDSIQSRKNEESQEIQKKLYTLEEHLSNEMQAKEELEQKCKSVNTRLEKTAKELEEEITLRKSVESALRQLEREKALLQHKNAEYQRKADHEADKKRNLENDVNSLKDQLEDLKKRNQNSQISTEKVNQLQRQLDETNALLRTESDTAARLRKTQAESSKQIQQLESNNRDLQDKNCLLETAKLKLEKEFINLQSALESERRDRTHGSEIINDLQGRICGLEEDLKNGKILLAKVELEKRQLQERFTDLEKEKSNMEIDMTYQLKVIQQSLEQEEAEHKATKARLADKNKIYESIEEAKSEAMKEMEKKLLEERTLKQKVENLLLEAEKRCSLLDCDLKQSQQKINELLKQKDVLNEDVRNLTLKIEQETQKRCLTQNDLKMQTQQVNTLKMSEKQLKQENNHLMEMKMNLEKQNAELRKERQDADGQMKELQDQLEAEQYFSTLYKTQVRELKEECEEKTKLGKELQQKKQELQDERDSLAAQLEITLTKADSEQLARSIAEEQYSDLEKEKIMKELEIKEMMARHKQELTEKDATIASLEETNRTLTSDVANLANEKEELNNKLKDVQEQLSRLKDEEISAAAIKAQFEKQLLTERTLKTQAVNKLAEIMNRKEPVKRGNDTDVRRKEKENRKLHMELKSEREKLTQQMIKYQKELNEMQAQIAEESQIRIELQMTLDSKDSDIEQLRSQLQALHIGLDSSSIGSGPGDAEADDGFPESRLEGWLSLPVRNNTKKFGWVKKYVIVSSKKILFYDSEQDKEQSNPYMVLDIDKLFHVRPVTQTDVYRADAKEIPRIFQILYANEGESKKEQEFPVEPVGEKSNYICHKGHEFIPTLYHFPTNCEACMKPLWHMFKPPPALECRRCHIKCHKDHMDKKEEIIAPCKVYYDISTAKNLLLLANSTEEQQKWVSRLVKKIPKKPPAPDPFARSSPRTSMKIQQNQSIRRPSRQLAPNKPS
Proto-oncogene tyrosine-protein kinase ROS (Homo sapiens), sequence (P08922 whole entry): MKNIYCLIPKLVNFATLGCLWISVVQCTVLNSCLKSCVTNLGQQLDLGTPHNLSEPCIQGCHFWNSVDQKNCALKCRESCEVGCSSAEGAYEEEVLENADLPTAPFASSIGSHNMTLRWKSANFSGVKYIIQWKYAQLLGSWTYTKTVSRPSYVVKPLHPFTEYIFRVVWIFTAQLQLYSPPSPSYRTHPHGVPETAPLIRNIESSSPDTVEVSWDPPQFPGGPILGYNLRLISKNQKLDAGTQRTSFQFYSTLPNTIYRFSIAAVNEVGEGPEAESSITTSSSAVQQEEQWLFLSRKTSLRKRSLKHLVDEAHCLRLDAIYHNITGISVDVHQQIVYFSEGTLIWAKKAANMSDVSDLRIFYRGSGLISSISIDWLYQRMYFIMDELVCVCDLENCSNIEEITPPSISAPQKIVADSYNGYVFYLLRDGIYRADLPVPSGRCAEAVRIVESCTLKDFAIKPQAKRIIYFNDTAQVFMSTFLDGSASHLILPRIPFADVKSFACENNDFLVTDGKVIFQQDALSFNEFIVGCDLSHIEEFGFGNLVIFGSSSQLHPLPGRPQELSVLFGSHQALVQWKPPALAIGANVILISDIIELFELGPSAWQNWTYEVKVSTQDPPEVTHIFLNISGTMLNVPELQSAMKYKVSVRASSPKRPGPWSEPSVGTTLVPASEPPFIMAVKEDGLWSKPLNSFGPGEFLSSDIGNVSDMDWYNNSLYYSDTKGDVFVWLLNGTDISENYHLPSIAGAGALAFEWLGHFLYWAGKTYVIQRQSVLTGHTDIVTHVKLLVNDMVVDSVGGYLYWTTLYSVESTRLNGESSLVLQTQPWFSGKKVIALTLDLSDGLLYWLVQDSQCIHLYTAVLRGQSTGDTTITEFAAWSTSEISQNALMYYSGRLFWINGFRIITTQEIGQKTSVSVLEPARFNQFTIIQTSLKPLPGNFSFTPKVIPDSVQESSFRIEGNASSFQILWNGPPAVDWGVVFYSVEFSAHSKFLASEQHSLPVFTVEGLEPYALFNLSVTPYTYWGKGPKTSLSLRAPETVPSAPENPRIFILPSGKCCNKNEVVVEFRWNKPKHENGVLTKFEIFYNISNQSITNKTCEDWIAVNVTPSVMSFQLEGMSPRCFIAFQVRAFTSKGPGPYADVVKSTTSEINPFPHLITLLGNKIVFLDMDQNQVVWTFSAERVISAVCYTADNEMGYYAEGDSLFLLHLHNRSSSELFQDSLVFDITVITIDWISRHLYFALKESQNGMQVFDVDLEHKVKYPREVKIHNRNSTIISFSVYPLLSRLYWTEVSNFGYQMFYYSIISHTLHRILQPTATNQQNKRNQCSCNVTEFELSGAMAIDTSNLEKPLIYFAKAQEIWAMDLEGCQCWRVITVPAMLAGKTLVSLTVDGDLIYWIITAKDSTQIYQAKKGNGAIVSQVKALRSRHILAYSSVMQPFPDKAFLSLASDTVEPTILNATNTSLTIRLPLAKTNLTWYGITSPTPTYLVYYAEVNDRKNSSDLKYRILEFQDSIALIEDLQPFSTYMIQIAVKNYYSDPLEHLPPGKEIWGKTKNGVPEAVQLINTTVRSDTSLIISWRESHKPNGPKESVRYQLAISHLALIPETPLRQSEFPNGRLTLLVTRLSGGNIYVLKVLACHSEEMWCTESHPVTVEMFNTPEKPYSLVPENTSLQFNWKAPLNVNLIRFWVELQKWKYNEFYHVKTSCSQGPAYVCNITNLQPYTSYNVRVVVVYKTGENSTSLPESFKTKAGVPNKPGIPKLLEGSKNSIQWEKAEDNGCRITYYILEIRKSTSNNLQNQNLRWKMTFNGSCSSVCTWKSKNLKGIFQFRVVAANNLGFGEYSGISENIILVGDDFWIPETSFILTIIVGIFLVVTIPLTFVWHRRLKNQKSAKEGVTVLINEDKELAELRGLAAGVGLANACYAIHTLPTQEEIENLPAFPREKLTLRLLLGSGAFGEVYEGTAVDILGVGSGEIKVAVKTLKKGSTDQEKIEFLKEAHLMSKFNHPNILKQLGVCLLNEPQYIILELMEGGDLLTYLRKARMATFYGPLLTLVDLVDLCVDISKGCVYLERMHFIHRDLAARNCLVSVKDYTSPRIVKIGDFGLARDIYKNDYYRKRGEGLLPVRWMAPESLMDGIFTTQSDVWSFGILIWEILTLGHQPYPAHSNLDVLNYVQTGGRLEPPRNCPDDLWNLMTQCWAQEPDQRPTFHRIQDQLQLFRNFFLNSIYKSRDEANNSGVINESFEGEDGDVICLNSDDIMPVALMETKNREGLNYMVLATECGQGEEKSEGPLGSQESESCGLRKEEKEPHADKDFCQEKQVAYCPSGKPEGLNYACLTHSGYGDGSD
Proto-oncogene tyrosine-protein kinase receptor Ret (Homo sapiens), sequence (P07949 whole entry): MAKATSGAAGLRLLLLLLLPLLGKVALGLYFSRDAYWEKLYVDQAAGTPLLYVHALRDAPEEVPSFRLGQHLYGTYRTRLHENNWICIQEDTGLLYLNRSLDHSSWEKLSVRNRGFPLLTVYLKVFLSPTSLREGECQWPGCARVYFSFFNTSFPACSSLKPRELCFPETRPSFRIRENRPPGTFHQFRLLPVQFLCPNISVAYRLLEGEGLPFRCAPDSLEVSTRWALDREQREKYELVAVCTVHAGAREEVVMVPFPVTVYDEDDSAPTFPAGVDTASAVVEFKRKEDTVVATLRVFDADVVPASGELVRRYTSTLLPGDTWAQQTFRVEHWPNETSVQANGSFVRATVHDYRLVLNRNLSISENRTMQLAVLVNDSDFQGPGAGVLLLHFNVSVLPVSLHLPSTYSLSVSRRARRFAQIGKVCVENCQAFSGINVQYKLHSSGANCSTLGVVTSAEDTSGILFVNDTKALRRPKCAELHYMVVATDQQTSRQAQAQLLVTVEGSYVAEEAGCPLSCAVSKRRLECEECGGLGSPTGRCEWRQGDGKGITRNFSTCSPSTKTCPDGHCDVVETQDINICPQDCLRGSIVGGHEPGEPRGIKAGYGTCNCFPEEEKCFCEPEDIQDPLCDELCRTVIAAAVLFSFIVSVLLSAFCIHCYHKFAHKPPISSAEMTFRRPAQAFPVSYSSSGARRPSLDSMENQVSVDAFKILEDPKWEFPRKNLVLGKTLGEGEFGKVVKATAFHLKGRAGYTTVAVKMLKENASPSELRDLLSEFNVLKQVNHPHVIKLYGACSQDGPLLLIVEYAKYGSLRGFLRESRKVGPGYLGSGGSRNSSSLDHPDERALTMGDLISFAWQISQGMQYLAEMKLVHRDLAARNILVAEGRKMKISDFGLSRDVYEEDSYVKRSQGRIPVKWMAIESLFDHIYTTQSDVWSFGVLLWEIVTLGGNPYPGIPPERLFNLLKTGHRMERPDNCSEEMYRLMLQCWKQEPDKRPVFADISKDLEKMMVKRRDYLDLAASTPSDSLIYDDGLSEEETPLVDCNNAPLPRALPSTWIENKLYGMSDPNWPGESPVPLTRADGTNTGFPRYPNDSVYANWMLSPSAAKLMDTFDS

SMILES | residual activity [1] [%] | residual activity [2] [%] | residual activity [3] [%] | residual activity [4] [%] | residual activity [5] [%] | residual activity [6] [%] | residual activity [7] [%] | residual activity [8] [%] | residual activity [9] [%] | residual activity [10] [%]
O=C1NC(=O)c2c1c1c3ccccc3[nH]c1c1[nH]c3cc(Br)ccc3c21 | 93 | 89 | 91 | 77 | 79 | 83 | 102 | 96 | 110 | 98
COc1ccc(C(=O)Nc2sc3c(c2C(N)=O)CCCC3)cc1OC | 96 | 80 | 93 | 113 | 99 | 73 | 96 | 97 | 86 | 96
O=C(O)c1ccc2c3c1cccc3c(=O)n1c3ccccc3nc21 | 119 | 107 | 97 | 61 | 106 | 109 | 109 | 101 | 98 | 88
CC#CC(=O)Nc1cc2c(Nc3ccc(F)c(Cl)c3)ncnc2cn1 | 92 | 77 | 100 | 104 | 101 | 76 | 94 | 92 | 85 | 82
CO[C@@H]1[C@H](N(C)C(=O)c2ccccc2)C[C@H]2O[C@]1(C)n1c3ccccc3c3c4c(c5c6ccccc6n2c5c31)C(=O)NC4 | 79 | 57 | 8 | 5 | 47 | 56 | 63 | 50 | – | 84
N#CC(C#N)=C(N)/C(C#N)=C/c1ccc(O)cc1 | – | – | – | – | – | 100 | 95 | 92 | – | –
c1ccc2c(-c3ccncc3)c[nH]c2c1 | 37 | 6 | 103 | 101 | 96 | 65 | 88 | 92 | 91 | 97
CCN(CC)C(=O)c1ccc(Nc2nc(OCC3CCCCC3)c3nc[nH]c3n2)cc1 | 33 | 4 | 3 | 0 | 72 | 42 | 95 | – | – | 53
Oc1n[nH]c2nnc(-c3c(-c4ccccc4)nn4ccccc34)cc12 | 83 | 91 | 102 | 80 | 70 | 53 | 91 | 87 | 109 | 97
Cn1cc(/C=C2\C(=O)Nc3ccc(S(N)(=O)=O)cc32)c2ccccc21 | 37 | 13 | 1 | 1 | 94 | 82 | 98 | 109 | 67 | 53
c1ccc(-c2n[nH]cc2-c2ccnc3ccccc23)nc1 | 93 | 76 | 104 | 91 | – | – | 98 | 93 | 93 | 75
Ic1cccc(CSc2nnc(-c3ccncc3)o2)c1 | 68 | 58 | 93 | 74 | 81 | 78 | 93 | 75 | 112 | 94
COc1cc2ncc(-c3ccccc3)nc2cc1OC | – | – | 94 | 92 | 98 | 92 | – | – | 96 | 98
O=C1NC(=O)c2cc(Nc3ccc(F)cc3)c(Nc3ccc(F)cc3)cc21 | 101 | 78 | 91 | 86 | 104 | 76 | 94 | 92 | 94 | 97
COc1cc2ncnc(Nc3ccc(NC(=O)c4ccccc4)cc3)c2cc1OC | – | 82 | 56 | 12 | 87 | 74 | 109 | 102 | 94 | 76
Cc1cc(Nc2nc(-c3ccccc3)nc3ccccc23)n[nH]1 | – | 98 | 2 | 0 | 79 | 54 | – | 40 | 98 | 53
COc1ccc(S(=O)(=O)N(CCO)c2ccccc2CN(C)C/C=C/c2ccc(Cl)cc2)cc1 | 100 | 91 | 105 | 87 | 90 | 88 | 105 | 87 | 113 | 112
COc1ccc(OC)c2c(=S)c3ccccc3[nH]c12 | 86 | 95 | 110 | 96 | 69 | 82 | 99 | 92 | 108 | 93

SMILES | residual activity [1] [%] | residual activity [2] [%] | residual activity [3] [%] | residual activity [4] [%] | residual activity [5] [%] | residual activity [6] [%] | residual activity [7] [%] | residual activity [8] [%] | residual activity [9] [%] | residual activity [10] [%]
O=C1Nc2ccccc2/C1=C1/Nc2ccccc2/C1=N\OCCC(O)CO (configuration not stated) | – | – | 2 | -1 | 75 | 61 | – | – | 52 | 46
O=C1Nc2ccc(Br)cc2/C1=C\c1cc2c([nH]1)CCCC2 | 101 | 82 | 74 | 69 | 116 | 84 | – | 80 | – | –
CN(C)CCCn1cc(C2=C(c3c[nH]c4ccccc34)C(=O)NC2=O)c2ccccc21 | 119 | 88 | – | 64 | 102 | 87 | 108 | – | – | 76
O=[N+]([O-])c1ccc(-c2nc(-c3ccc(F)cc3)c(-c3ccncc3)[nH]2)cc1 | 87 | 94 | 78 | 73 | 90 | 90 | 104 | 91 | 86 | 111
N#C/C(=C(\N)Sc1ccc(N)cc1)c1ccccc1C(F)(F)F | 102 | 95 | 109 | 90 | 88 | 83 | 100 | 89 | 103 | 98
COc1cccc(-c2cc(=O)c3ccccc3o2)c1N | 97 | 96 | 114 | 83 | 93 | 97 | 106 | 97 | 78 | 122
COc1cc2ncnc(N3CCN(C(=O)Nc4ccc(Oc5ccccc5)cc4)CC3)c2cc1OC | 98 | 87 | 101 | 82 | 74 | 20 | 81 | 86 | 97 | 95
CC(C)n1cnc2/c(=N/c3cccc(Cl)c3)nc(NCCO)[nH]c21 | 83 | 66 | 93 | 40 | 74 | 70 | 77 | 63 | 118 | 51
O=C(Nc1cccc(Nc2nccc(Nc3cccc(C(F)(F)F)c3)n2)c1)C1CC1 | 108 | 88 | 74 | 81 | 93 | 38 | 102 | 68 | 70 | 89
Cn1nc2c3c(cccc31)C(=O)c1ccccc1-2 | 104 | 89 | 93 | 63 | – | – | 97 | 88 | 96 | 97
CN(C)c1ccc(/C=C2\C(=O)Nc3ccccc32)cc1 | 112 | 38 | 66 | 32 | 91 | 92 | 106 | 103 | 100 | 99
Cn1cnc2cc3c(Nc4cccc(Br)c4)ncnc3cc21 | 93 | 81 | 66 | 65 | 88 | 64 | 91 | 98 | 59 | 53
N#CCCc1ccc2c(c1)-c1[nH]c3ccc([N+](=O)[O-])cc3c1CC(=O)N2 | 8 | 7 | 80 | 49 | – | – | – | – | 75 | 59
Oc1c2ccccc2c2c3c(cccc13)N=N2 | 74 | 39 | 43 | 11 | 78 | 51 | 93 | 85 | 97 | 81
Cc1cccc(-c2[nH]c(C(C)(C)C)nc2-c2ccc3c(c2)OCO3)n1 | 103 | 82 | 98 | 107 | – | – | 91 | 94 | 97 | –
CO[C@H]1[C@@H](OC)C[C@H](C)[C@@H](OC)C2=CC(=O)C=C(NC(=O)/C(C)=C/C=C/[C@H](OC)[C@@H](OC(N)=O)/C(C)=C/[C@@H]1C)C2=O | – | – | 108 | 106 | 85 | 85 | 92 | 94 | 86 | 101
C[C@@H](N)[C@H]1CC[C@H](C(=O)Nc2ccncc2)CC1 | 19 | 4 | – | – | – | 101 | 104 | 105 | 123 | 124
